# According to PubChem BioAssay (EPA / NIEHS):
# Values joined by “and” are separate entries in the source; they are usually repeats but may differ in a detail not shown here. Equal values may be shown once. Inconclusive results are not listed. Some compounds were tested as several samples or in several runs, with calls that do not always agree. Active and inactive are the calls of the source. How the source made its calls, unless noted: active means hit-call score of the fitted dose curve at least 0.9, where 1 is the maximum; inconclusive means response in the unintended direction; inactive means score below 0.9.
# Key:
# [1] = read-out: alkyl and aryl transferase (GSTA2), GSTA2 (gene 2939); assay: CLD_GSTA2_48hr: CellzDirect (CLD) Gene Expression Assay for alkyl and aryl transferase (GSTA2) at 48 hours (AID 2283708);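 further: active means mRNA induction above DMSO vehicle baseline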
# Summary of the method: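 Primary human hepatocytes dosed daily for two days (0.2% DMSO vehicle), harvested at 48 h. GSTA2 mRNA induction measured by quantitative nuclease protection assay with chemiluminescent imaging, fitted for gain of signal relative to DMSO.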
# [2] = read-out: glucuronosyltransferase (UGT1A1), UGT1A1 (gene 54658); assay: CLD_UGT1A1_48hr: CellzDirect (CLD) Gene Expression Assay for glucuronosyltransferase (UGT1A1) at 48 hours (AID 2283709);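 further: actives increase expression relative to DMSO so potency refers to induction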
# Summary of the method: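 Human primary hepatocytes dosed daily for two days (0.2% DMSO vehicle), harvested at 48 h. UGT1A1 mRNA induction measured by quantitative nuclease protection assay with chemiluminescence; gain of signal versus DMSO; cytotoxicity flagged from morphology.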
# [3] = STM_H9_CystineISnorm_perc: Stemina devTOX quickPredict H9 human embryonic stem cell (hESC)-based Assay for Cystine (CYSS) Metabolite Biomarker, Normalized (AID 2283713; active means hit-call score of the fitted dose curve at least 0.9, where 1 is the maximum; inactive means score below 0.9)
# Summary of the method: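 Secreted cystine was measured by UPLC-HRMS in H9 hESC medium after 72h compound exposure with 24-hourly replenishment. Values are standard-normalized areas relative to 0.1% DMSO.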
# [4] = STM_H9_OrnCyssISnorm_ratio: Stemina devTOX quickPredict H9 human embryonic stem cell (hESC)-based Assay for Ornithine (ORN):Cystine (CYSS) Ratio (AID 2283714)
# Summary of the method: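 Undifferentiated H9 hESCs were exposed to compound for 72h with media and chemical replaced every 24h. Final 24-h conditioned media were deproteinized and analysed by UPLC-HRMS. ORN and CYSS peak areas were normalized to C13 internal standards and the ratio taken versus 0.1% DMSO.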
# [5] = CEETOX_H295R_MTT_cell_viability: Viability Assessment in the CeeTox HT-H295R MTT Assay (AID 2283718; active means hit-call score of the fitted dose curve at least 0.9, where 1 is the maximum; inactive means score below 0.9;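 on AC50: curve fitted both ways so AC50 may mark viability loss or gain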)
# Summary of the method: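 H295R cells prestimulated 48 h with 10 uM forskolin, then exposed 48 h to test chemical (0.1% DMSO final). Viability by MTT (0.5 mg/ml, 4 h, 37 C), absorbance 570/650 nm; percent change versus DMSO, bidirectional fit.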
# [6] = Tanguay_ZF_120hpf_ActivityScore_legacy: (Legacy) Oregon State University Tanguay Lab 120 Hour Post-fertilization zebrafish Assay Score for Activity (AID 2283742);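 on AC50: static exposure from 6 hpf until 120 hpf at 28 °C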
# Summary of the method: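 Tropical 5D wild-type zebrafish embryos, dechorionated with pronase at 4 hpf, were exposed singly from 6 hpf to 120 hpf statically at 28C in 0.64% DMSO. Malformations and mortality were scored as binary by brightfield, with the activity score combining 18 morphology components.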
# [7] = read-out: organic anion transporter (SLCO1B1), SLCO1B1 (gene 10599); assay: CLD_SLCO1B1_48hr: CellzDirect (CLD) Gene Expression Assay for organic anion transporter (SLCO1B1) at 48 hours (AID 2283707)
# Summary of the method: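 Primary human hepatocytes from two donor preparations dosed daily for two days with multiple concentrations, 0.2% DMSO vehicle. SLCO1B1 mRNA at 48 h by quantitative nuclease protection assay, chemiluminescence; gain-of-signal fitted versus DMSO.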
# [8] = ArunA_CellTiter_hNC: Viability Assessment in the ArunA Biomedical's Oris Neural Crest (hNC) Cell Migration Assay (AID 2283752)
# Summary of the method: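 Viability of embryonic neural crest stem cells from the H9 line is scored 72 h after dosing, with DMSO as negative control and baseline. A drop in CellTiter Aqueous One signal indicates cytotoxicity.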
compound,measurement,setting,value
CC1COC(Cn2cncn2)(c2ccc(Oc3ccc(Cl)cc3)cc2Cl)O1 (stereo unspecified),outcome,[1],inactive
same,outcome,[2],inactive
same,AC50,[3],2.87 µM (active)
same,AC50,[4],3.88 µM (active)
same,AC50,[5],0.0749 µM (active)
same,outcome,[6],inactive
O=C(O)c1nc(Cl)ccc1Cl,outcome,[7],inactive
same,outcome,[1],inactive
same,outcome,[2],inactive
same,outcome,[6],inactive
CCON=C(CC)C1=C(O)CC(c2c(C)cc(C)cc2C)CC1=O (stereo unspecified),outcome,[1],inactive
same,outcome,[2],inactive
same,outcome,[3],inactive
same,outcome,[4],inactive
same,outcome,[5],inactive
same,outcome,[6],inactive
C=CC1(C)OC(=O)N(c2cc(Cl)cc(Cl)c2)C1=O (stereo unspecified),outcome,[1],inactive
same,outcome,[2],inactive
same,outcome,[3],inactive
same,outcome,[4],inactive
same,outcome,[5],inactive
same,outcome,[6],inactive
Cc1cc(Cl)ccc1OCC(=O)O,outcome,[2],inactive
same,outcome,[5],inactive
same,outcome,[6],inactive
O=C(Nc1ccccc1)Nc1ccnc(Cl)c1,AC50,[2],6.7 µM (active)
same,AC50,[6],38.6 µM (active)
C=CCC1=C(C)[C@@H](OC(=O)[C@@H]2[C@@H](C=C(C)C)C2(C)C)CC1=O,outcome,[1],inactive
same,AC50,[2],7.38 µM (active)
same,outcome,[3],inactive
same,outcome,[6],inactive
same,AC50,[8],0.992 µM (active)
N#CC(CCc1ccc(Cl)cc1)(Cn1cncn1)c1ccccc1 (stereo unspecified),outcome,[1],inactive
same,outcome,[2],inactive
same,outcome,[5],inactive
same,outcome,[6],inactive
CCc1nn(C)c(C(=O)NCc2ccc(C(C)(C)C)cc2)c1Cl,outcome,[1],inactive
same,AC50,[3],1.82 µM (active)
same,AC50,[4],1.55 µM (active)
same,AC50,[6],2.81 µM (active)
CNC(=O)ON=CC(C)(C)SC,outcome,[1],inactive
same,outcome,[2],inactive
same,AC50,[6],0.00317 µM (active)
CCCCC(CC)COC(=O)c1ccccc1C(=O)OCC(CC)CCCC (stereo unspecified),outcome,[2],inactive
same,AC50,[3],30 µM (active)
same,AC50,[4],30.9 µM (active)
same,outcome,[5],inactive
same,outcome,[6],inactive
CCOc1cc(Oc2ccc(C(F)(F)F)cc2Cl)ccc1[N+](=O)[O-],outcome,[1],inactive
same,AC50,[2],5.41 µM (active)
same,outcome,[5],inactive
same,outcome,[6],inactive
O=C(O)COc1nc(Cl)c(Cl)cc1Cl,outcome,[2],inactive
same,outcome,[6],inactive
CO/C=C(/C(=O)OC)c1ccccc1Oc1cc(Oc2ccccc2C#N)ncn1,AC50,[1],20 µM (active)
same,outcome,[2],inactive
same,outcome,[3],inactive
same,outcome,[4],inactive
same,AC50,[6],9.41 µM (active) and 2.03 µM (active)
same,outcome,[6],inactive
OC(c1ccc(Cl)cc1)(c1cncnc1)c1ccccc1Cl (stereo unspecified),AC50,[1],15.8 µM (active)
same,outcome,[2],inactive
same,AC50,[4],77.7 µM (active)
same,AC50,[5],77.2 µM (active)
same,outcome,[6],inactive
CCOC(=O)C(Cl)Cc1cc(-n2nc(C)n(C(F)F)c2=O)c(F)cc1Cl (stereo unspecified),outcome,[1],inactive
same,outcome,[2],inactive
same,AC50,[5],0.0412 µM (active)
same,AC50,[6],2.02 µM (active)
N#Cc1cc(Br)c(O)c(Br)c1,outcome,[1],inactive
same,outcome,[2],inactive
same,AC50,[6],23.8 µM (active)
CON(C)C(=O)Nc1ccc(Cl)c(Cl)c1,outcome,[2],inactive
same,AC50,[3],73.3 µM (active)
same,AC50,[4],71.7 µM (active)
same,outcome,[5],inactive
same,outcome,[6],inactive
CC1=C(C(=O)Nc2ccccc2)SCCO1,outcome,[2],inactive
same,outcome,[5],inactive
same,AC50,[6],47.7 µM (active)
COc1ccc(C(c2ccc(OC)cc2)C(Cl)(Cl)Cl)cc1,AC50,[2],8.36 µM (active)
same,outcome,[3],inactive
same,outcome,[4],inactive
same,outcome,[6],inactive
CNC(=S)S,outcome,[1],inactive
same,outcome,[2],inactive
same,outcome,[5],inactive
same,outcome,[6],inactive
CC(C)C1(C)N=C(c2nc3ccccc3cc2C(=O)O)NC1=O (stereo unspecified),outcome,[1],inactive
same,outcome,[2],inactive
same,outcome,[6],inactive
Cc1c(F)c(F)c(COC(=O)C2C(/C=C(\Cl)C(F)(F)F)C2(C)C)c(F)c1F (stereo unspecified),outcome,[1],inactive
same,outcome,[2],inactive
same,outcome,[5],inactive
same,AC50,[6],20.9 µM (active)
C=CCC1=C(C)C(OC(=O)C2C(C=C(C)C)C2(C)C)CC1=O (stereo unspecified),outcome,[1],inactive
same,AC50,[2],11.1 µM (active)
same,AC50,[5],9.99 µM (active)
same,outcome,[6],inactive
CCCCNC(=O)OCC#CI,outcome,[1],inactive
same,AC50,[6],15.8 µM (active)
CCOP(=S)(OCC)SCn1c(=O)oc2cc(Cl)ccc21,outcome,[2],inactive
same,outcome,[5],inactive
same,outcome,[6],inactive
CC(Oc1ccc(Cl)cc1Cl)C(=O)O (stereo unspecified),outcome,[1],inactive
same,outcome,[2],inactive
same,outcome,[6],inactive
C#CCOS(=O)OC1CCCCC1Oc1ccc(C(C)(C)C)cc1 (stereo unspecified),outcome,[1],inactive
same,AC50,[3],2.42 µM (active)
same,AC50,[4],2.89 µM (active)
same,outcome,[6],inactive
N#Cc1nn(-c2c(Cl)cc(C(F)(F)F)cc2Cl)c(N)c1S(=O)C(F)(F)F (stereo unspecified),AC50,[1],4.25 µM (active)
same,outcome,[2],inactive
same,AC50,[3],88.7 µM (active)
same,AC50,[4],81.7 µM (active)
same,outcome,[6],inactive
same,AC50,[8],43.8 µM (active)
CN(C)C(=S)SSC(=S)N(C)C,outcome,[1],inactive
same,AC50,[3],14.5 µM (active)
same,AC50,[4],16.2 µM (active)
same,AC50,[6],9.8 µM (active)
